Screen size: about 5,500 compounds; about 2,000 (36%) were called active. Roughly 18% stayed inconclusive and do not appear here. Cut-off read from the data, not from the text of the source: active = normalized growth mostly below about 0.91 (no sharp cut-off); inconclusive = no clear call, values can overlap the other calls; inactive = mostly above about 0.92. The list shows a part of the results.
Experiment: chemical genetic growth profiling, strain panel (AID 1159580);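 note: tested at 20 µM; growth read once vehicle control cultures reached saturation at 30 °C; 1 = growth at the plate median or of vehicle wells; lower values mean less growth of the strain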
Conditions: S. cerevisiae deletion strains, growth OD
[1] = locus YDL101C, strain DUN1, active compounds read low
[2] = locus YHR030C, strain SLT2, active compounds read low

Measured: normalized growth

CCOC(=O)COc1ccc2c(c1)OC(C)(C)CC2=O
inactive: locus YAL013W, strain DEP1, active compounds read low 0.998 | locus YBR229C, strain ROT2, active compounds read low 0.994 | locus YCL061C, strain MRC1, active compounds read low 0.964 | [1] 0.993 | locus YDL134C, strain PPH21, active compounds read low 1.01 | locus YDR150W, strain NUM1, active compounds read low 0.872 | locus YEL061C, strain CIN8, active compounds read low 1.01 | locus YGR078C, strain PAC10, active compounds read low 1 | locus YGR229C, strain SMI1, active compounds read low 1.01 | [2] 0.947 | locus YHR087W, strain rtc3, active compounds read low 0.976 | locus YJR043C, strain POL32, active compounds read low 0.994 | locus YJR075W, strain HOC1, active compounds read low 0.974 | locus YLR039C, strain RIC1, active compounds read low 1.05 | locus YLR058C, strain SHM2 (second series), active compounds read low 1 | locus YLR085C, strain ARP6, active compounds read low 0.965 | locus YLR262C, strain YPT6, active compounds read low 1.02 | locus YML094W, strain GIM5, active compounds read low 1.02 | locus YMR219W, strain ESC1, active compounds read low 0.988 | locus YMR263W, strain SAP30, active compounds read low 1.01 | locus YMR307W, strain GAS1, active compounds read low 0.986 | locus YNL128W, strain TEP1, active compounds read low 1.01 | locus YNL153C, strain GIM3, active compounds read low 0.966 | locus YNL298W, strain CLA4 (second series), active compounds read low 1.01 | locus YNL322C, strain KRE1, active compounds read low 1 | locus YNR030W, strain Alg12, active compounds read low 1 | locus YPL055C, strain LGE1, active compounds read low 0.849 | locus YPL241C, strain CIN2, active compounds read low 0.953 | locus YPR135W, strain CTF4, active compounds read low 1.03

Cc1oc2c(F)c(F)c(F)c(F)c2c1C(=O)ONC(N)c1ccc(OS(=O)(=O)N(C)C)cc1 (stereo not given)
inactive: locus YAR019C, strain CDC15, active compounds read low 0.958 | locus YBL105C, strain PKC1, active compounds read low 0.963 | locus YBR135W, strain CKS1, active compounds read low 0.971 | locus YBR136W, strain MEC1, active compounds read low 0.958 | locus YBR160W, strain CDC28, active compounds read low 0.976 | locus YDL017W, strain CDC7, active compounds read low 0.973 | locus YDL028C, strain MPS1, active compounds read low 0.959 | [1] 0.985 | locus YDL108W, strain KIN28, active compounds read low 0.978 | locus YDL132W, strain cdc53, active compounds read low 0.982 | locus YDL214C, strain PRR2, active compounds read low 0.969 | locus YDR052C, strain DBF4, active compounds read low 0.971 | locus YDR054C, strain cdc34, active compounds read low 0.976 | locus YDR226W, strain ADK1, active compounds read low 0.969 | locus YDR477W, strain SNF1, active compounds read low 0.946 | locus YER123W, strain YCK3, active compounds read low 0.926 | locus YER133W, strain GLC7, active compounds read low 0.958 | locus YFL009W, strain cdc4, active compounds read low 0.962 | locus YFL029C, strain CAK1, active compounds read low 0.958 | locus YFR003C, strain YPI1, active compounds read low 0.968 | locus YFR019W, strain FAB1, active compounds read low 0.937 | locus YFR028C, strain CDC14, active compounds read low 0.963 | locus YGR040W, strain KSS1, active compounds read low 0.949 | locus YGR052W, strain FMP48, active compounds read low 1.03 | locus YGR092W, strain DBF2, active compounds read low 0.989 | [2] 0.937 | locus YHR079C, strain IRE1, active compounds read low 0.981 | locus YHR082C, strain KSP1, active compounds read low 1.02 | locus YHR205W, strain SCH9, active compounds read low 0.926 | locus YIL147C, strain SLN1, active compounds read low 0.96 | locus YJL095W, strain BCK1, active compounds read low 0.983 | locus YJL128C, strain PBS2, active compounds read low 0.972 | locus YJL157C, strain FAR1, active compounds read low 0.963 | locus YJR016C, strain ILV3, active compounds read low 0.972 | locus YJR066W, strain TOR1 (second series), active compounds read low 0.918 | locus YJR066W, strain TOR1, active compounds read low 0.985 | locus YKL048C, strain ELM1, active compounds read low 0.981 | locus YKL067W, strain YNK1, active compounds read low 0.975 | locus YKL101W, strain HSL1, active compounds read low 0.966 | locus YKL193C, strain SDS22, active compounds read low 0.969 | locus YKL203C, strain TOR2, active compounds read low 0.99 | locus YLR113W, strain HOG1, active compounds read low 0.966 | locus YLR133W, strain CKI1, active compounds read low 0.96 | locus YLR403W, strain SFP1, active compounds read low 0.921 | locus YML070W, strain DAK1, active compounds read low 0.955 | locus YMR001C, strain CDC5, active compounds read low 0.963 | locus YMR205C, strain PFK2 (second series), active compounds read low 0.975 | locus YMR277W, strain FCP1, active compounds read low 0.964 | locus YNL006W, strain LST8, active compounds read low 0.97 | locus YNL020C, strain ARK1, active compounds read low 0.982 | locus YNL161W, strain CBK1, active compounds read low 0.971 | locus YNL183C, strain NPR1, active compounds read low 0.964 | locus YNL207W, strain RIO2, active compounds read low 0.967 | locus YNL222W, strain SSU72, active compounds read low 0.976 | locus YNL307C, strain MCK1 (second series), active compounds read low 0.952 | locus YOL078W, strain AVO1, active compounds read low 0.963 | locus YOL136C, strain PFK27, active compounds read low 0.952 | locus YOR061W, strain CKA2, active compounds read low 0.951 | locus YOR119C, strain RIO1, active compounds read low 0.97 | locus YOR231W, strain MKK1, active compounds read low 0.986 | locus YOR329C, strain SCD5, active compounds read low 0.972 | locus YPL031C, strain PHO85, active compounds read low 0.94 | locus YPL153C, strain RAD53, active compounds read low 0.946 | locus YPL204W, strain HRR25, active compounds read low 0.963 | locus YPL209C, strain IPL1, active compounds read low 0.974 | locus YPL256C, strain CLN2, active compounds read low 0.959 | locus YPR025C, strain CCL1, active compounds read low 0.968 | locus YPR106W, strain ISR1, active compounds read low 0.986 | locus YPR111W, strain DBF20, active compounds read low 0.98 | strain NNK1, active compounds read low 0.993 | strain TSCII, active compounds read low 0.967
